# Screening data (PubChem BioAssay)
# A selection: hits, their analogues and other compounds. The true share with any hit is near 4.8%.
# CSC inhib: blocks cancer stem cells; 300,000 tested, 1.1% active; inhibition, % at 7.5 µM; cancer stem cell-like cells viability, luminescence; AID 2717; in the data active means inhibition above about 75%; tested in HMLE shEcad cells
# Calb FLC: affects C. albicans growth with fluconazole. AID 1979. 300,000 tested, 0.57% active. C. albicans CaCi-2 (fluconazole-resistant clinical isolate) + fluconazole, Alamar Blue growth, 48 h. growth inhibition, % (test concentration not listed);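 active means growth inhibition above about 58% in most replicates, limit read from the data, passing the limit was not always enough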;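 further: all wells also contain fluconazole at 8 µg/ml as a sub-toxic cotreatment; 0% = median of DMSO wells and 100% = median of geldanamycin control wells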
# Mdm2 MdmX PPI: disrupts the human Mdm2-MdmX interaction. O15151+Q00987. 330,000 tested, 3% active. SaOS-2 split-luciferase Mdm2/MdmX complementation, luminescence. inhibition, % at 8 µM. AID 485346;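 active means inhibition of at least 50% at 8 µM in the primary screen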
# Target sequence (O15151 whole entry, looked up): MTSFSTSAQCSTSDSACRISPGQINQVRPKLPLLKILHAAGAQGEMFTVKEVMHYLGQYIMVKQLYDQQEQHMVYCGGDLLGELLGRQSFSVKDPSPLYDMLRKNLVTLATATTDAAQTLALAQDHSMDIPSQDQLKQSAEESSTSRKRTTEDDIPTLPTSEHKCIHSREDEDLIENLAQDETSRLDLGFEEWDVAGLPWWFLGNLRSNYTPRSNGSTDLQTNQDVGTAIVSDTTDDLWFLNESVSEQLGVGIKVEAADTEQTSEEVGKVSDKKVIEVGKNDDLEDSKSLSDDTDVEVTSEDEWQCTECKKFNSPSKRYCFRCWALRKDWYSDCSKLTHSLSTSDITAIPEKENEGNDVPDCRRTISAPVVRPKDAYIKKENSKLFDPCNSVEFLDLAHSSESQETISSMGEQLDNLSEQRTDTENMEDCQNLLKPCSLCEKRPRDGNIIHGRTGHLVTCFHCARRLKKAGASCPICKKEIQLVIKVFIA
# Target sequence (Q00987 whole entry, looked up): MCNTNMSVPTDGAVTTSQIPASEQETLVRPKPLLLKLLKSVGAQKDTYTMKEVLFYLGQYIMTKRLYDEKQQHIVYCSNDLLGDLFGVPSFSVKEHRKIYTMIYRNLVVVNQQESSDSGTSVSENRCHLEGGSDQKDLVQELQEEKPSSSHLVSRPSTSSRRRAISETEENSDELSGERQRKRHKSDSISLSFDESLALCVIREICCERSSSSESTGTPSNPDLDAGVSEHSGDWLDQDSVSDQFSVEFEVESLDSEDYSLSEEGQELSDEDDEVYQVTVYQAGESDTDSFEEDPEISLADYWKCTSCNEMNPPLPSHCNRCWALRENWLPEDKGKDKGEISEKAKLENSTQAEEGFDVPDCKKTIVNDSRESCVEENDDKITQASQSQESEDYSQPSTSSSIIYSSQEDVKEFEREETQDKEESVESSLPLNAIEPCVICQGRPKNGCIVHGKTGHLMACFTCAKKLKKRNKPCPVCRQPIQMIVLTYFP
# MPTP block: inhibitors of mitochondrial permeability transition pore; AID 602449; isolated mouse mitochondria, Ca2+ swelling absorbance, 30 min; inhibition, % at 10 µM; 360,000 tested, 1.4% active;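 active means inhibition of 50% or more, scaled per plate between neutral and stimulator controls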;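 further: 0% = DMSO wells given calcium and 100% = 1 mM EGTA wells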
# Beta cell apopt: beta cell apoptosis inhibition | INS-1E cytokine-induced death, ATP luminescence, 48 h; percent of positive-control rescue, neutral wells zero | protection from apoptosis, % (no concentration beside the values) | 300,000 tested, 0.8% active;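 active means Every replicate reaches about 75%, or at least half do and their mean reaches it too, limit read from the data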;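 further: 0% = cytokine-treated negative control wells and 100% = positive control rescue; higher means more ATP so stronger rescue from cytokine killing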
# Mdm2-MdmX conf: confirmation of human Mdm2/MdmX interaction inhibitors | Mdm2-MdmX binding, luminescent assay | inhibition, % at 8 µM | AID 489028 | shares compounds with Mdm2 MdmX PPI | 10,000 tested, 55% active; in the data active means inhibition above about 40%
# Full FLuc ctr: counter-screen for Mdm2/MdmX inhibitors: full-length luciferase; SaOS-2 full-length luciferase counterscreen, luminescence; inhibition, % at 8 µM; 6,200 tested, 77% active; shares compounds with Mdm2 MdmX PPI;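 active means mean inhibition at 8 µM reaching about 37%, which flags the compound as non-specific, limit read from the data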;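 further: p53-null SaOS-2 cells with luciferase driven by a doxycycline-inducible promoter; compound on cells about two nights before reading with doxycycline added after day one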
# Numbers without * were called inactive; ? = inconclusive; . = no result given; ! = not active in a repeat.
SMILES,CSC inhib,Calb FLC,Mdm2 MdmX PPI,MPTP block,Beta cell apopt,Mdm2-MdmX conf,Full FLuc ctr
Cc1cccc(N2CCN(C(=O)C3CCC(=O)N(C4CC4)C3)CC2)c1C (configuration not stated),3,-8,15,-1,1,.,.
Nc1c(C(=O)NCc2ccc(F)cc2)c2nc3ccccc3nc2n1CCCN1CCOCC1,?,2,54*,-6,-8,20,.
O=C(C[C@H]1C[C@H](C(=O)N2CCOCC2)[C@@]2(CCC3CCCC3)c3[nH]c4cc(-c5ccco5)ccc4c3CCN2C1=O)NCCc1ccccn1,.,.,81*,0,.,0,.
NC1=NC[C@H](Cc2ccccc2)N1CCc1cc(C(F)(F)F)cc(C(F)(F)F)c1,3,73,63*,1,9,24,.
Cc1cc(=O)[nH]c2c(C)c(N)ccc12,.,-3,-21,2,-3,.,.
COc1ccc(CC(=O)Nc2ccc(S(=O)(=O)N(C)C3CCN(C)CC3)cc2)cc1,.,.,12,-1,.,.,.
NC(=O)c1ccsc1NC(=O)c1ccc(S(=O)(=O)N2CCCc3ccccc32)cc1,48,1,59*,2,.,1,.
Nc1nc(Nc2ccccc2)nc(NCc2ccco2)c1[N+](=O)[O-],28,42,18,2,-8,.,.
Cc1cccc(N(C)S(=O)(=O)c2ccc(-c3cnc(C4CC4)o3)cc2)c1,78*,4,74*,0,54,59*,103*
C=CCn1c(COc2ccccc2F)nnc1SCC(=O)Nc1cc2oc3ccccc3c2cc1OC,27,-7,54*,2,-1,33,.
CCc1cc2c(N=Nc3c(O)[nH]c4ccccc34)ncnc2s1,.,45,2,1,2,.,.
CCOC(=O)C1=C(C)NC(=S)NC1c1ccc(OC(=O)c2ccco2)cc1 (configuration not stated),3,-2,-32,-1,7,.,.
CCOC(=O)c1c(C)[nH]c(C(=O)OCC(=O)Nc2cc(C)c(Cl)cc2OC)c1C,7,-4,54*,0,10,19,.
O=C(CNC(=O)C1COc2ccccc2O1)N/N=C/c1ccc(O)cc1O (configuration not stated),78*,8,51*,2,20,38,71*
COc1cccc(/C=N/NC(=O)c2cc3c(OC)ccc(OC)c3[nH]2)c1O,103*,-19,62*,2,86*,63*,38*
CCN1CCN(CC2COc3ccccc3O2)CC1 (configuration not stated),-12,-2,-49,2,-6,.,.
S=C(NCCc1ccccc1)N1CCC2CC1c1cc(-c3ccc4c(c3)OCO4)ccc12 (configuration not stated),.,.,.,2,.,.,.
Clc1ccccc1-c1nnc2sc(CCc3ccccc3)nn12,-3,11,15,-3,2,.,.
O=[N+]([O-])c1cccnc1S(=O)(=O)c1ccccc1,16,92*,92*,0,65,65*,58*
CC(C)C(=O)NNC(=O)c1csc(-c2cccs2)n1,-10,4,32,1,-7,.,.
COc1ccc(C2c3ccc4ccccc4c3Oc3ncn(CCCO)c(=N)c32)cc1 (configuration not stated),6,27,93*,-2,8,30,.
CCCN(CCC)S(=O)(=O)c1ccc(C(=O)Nc2nnc(-c3cc(OC)cc(OC)c3)o2)cc1,57,0,51*,-29,.,1,.
CN1CCN(c2ccccc2NC(=O)c2cccc(OCc3ccccc3)c2)CC1,-8,6,8,1,.,.,.
Cc1ccc(S(=O)(=O)n2nc(C)cc2C)cc1,-9,13,5,-3,0,.,.
C=CCn1c(=O)[nH]c2cc(C(=O)N3CCN(c4cc(C)ccc4C)CC3)ccc2c1=O,-6,-12,29,3,3,.,.
SMILES,CSC inhib,Calb FLC,Mdm2 MdmX PPI,MPTP block,Beta cell apopt,Mdm2-MdmX conf,Full FLuc ctr
CC1=C(C(=O)OCc2ccccc2)C(c2cccc([N+](=O)[O-])c2)NC(=O)N1 (configuration not stated),-10,1,27,1,-5,.,.
CC1(C)CC(=O)c2sc(NC(=O)CCS(=O)(=O)c3ccccc3)nc2C1,27,18,71*,-1,-25,26,.
COc1cccc(-c2oc3c(c2C#CCCO)C(O)CCC3)c1 (configuration not stated),.,.,.,-2,.,.,.
CCN1CCN(c2ncnc3c2cnn3-c2ccccc2)CC1,4,-10,-14,1,-3,.,.
O=C(OCC(=O)N1CCN(C(=O)c2ccco2)CC1)c1ccc(Cl)nc1,-10,.,-30,0,-1,.,.
CNc1ncnc2c1ncn2[C@H]1CN(CCOC)C[C@@H](CO)O1,.,.,.,-1,.,.,.
CCN1C(=O)/C(=C/c2nc3ccccc3c(=O)n2-c2ccccc2)c2ccccc21,22,6,83*,-2,23,49*,57*
CC1CCN(Cc2c(O)ccc3c(=O)c(-c4nc5ccccc5s4)c(N)oc23)CC1,.,-7,51*,1,2,22,.
COc1cccc(C(=O)N2c3cc(C)ccc3OCC2C(C)(C)C)c1 (configuration not stated),-2,-2,9,-1,5,.,.
COc1cc(CC(=O)NCC2CCCCC2)cc(OC)c1OC,-10,.,-27,0,-2,.,.
CN(C)Cc1csc(NC(=O)Nc2ccccc2Oc2ccccc2)n1,.,.,.,2,.,.,.
CN(C)c1ccc(C(=O)/C=C/c2ccc(Br)cc2)cc1,25,1,-88,2,-3,.,.
Cc1ccc(S(=O)(=O)Nc2cc(-c3nn(C)c(=O)c4ccccc34)ccc2N2CCOCC2)cc1,-4,31,86*,-1,7,77*,30
Cc1cc(NC(=O)c2c(F)cccc2F)n(-c2nc3ccccc3[nH]2)n1,53,5,53*,17,36,27,.
O=C(NNC(=O)C1CCN(S(=O)(=O)c2c(Cl)cccc2Cl)CC1)c1ccccc1O,-6,-5,56*,0,19,54*,54*
Cc1nn(Cc2ccc(Cl)cc2Cl)c(Cl)c1/C=N/NC(=O)CNc1cccc(C(F)(F)F)c1,26,-9,84*,.,20,-1,.
Cc1ccc(C(=O)O/N=C(\N)c2ccccn2)c(Cl)c1,26,-4,96*,1,.,89*,20
CN(C(=O)C1Cc2c(-c3ccc(Cl)cc3)ccnc2O1)c1ccccc1 (configuration not stated),.,.,.,-1,.,.,.
O=C1C=C(OCCF)CC(c2ccccc2C(F)(F)F)O1 (configuration not stated),.,.,.,0,.,.,.
